The list is not random: actives were taken first. Their share in the collection is about 1.3%.
NCOA2 inhibitor = human SRC2 (NCOA2) inhibition; inhibition, % at 9 µM; Q15596; HEK293 GAL4-SRC2 luciferase reporter, luminescence; AID 651957; 370,000 tested, 0.17% active;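 active = inhibition above the mean inhibition of all tested compounds plus 3 SD, set per campaign, cut at about 52% in these data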
Gli-Sufu block = Gli-Sufu pathway antagonism; Sufu-KO-LIGHT fibroblasts, Gli luciferase reporter luminescence; inhibition, % at 5 µM; 340,000 tested, 0.74% active;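 active = inhibition above about 55%, limit read from the data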
SRC1 inh = inhibitors of human steroid receptor coactivator 1 (SRC1); Q15788; HEK293 GAL4-SRC1 luciferase reporter, luminescence; inhibition, % at 3.6 µM; 360,000 tested, 0.12% active;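 active = inhibition above the campaign mean plus 3 SD, with each screening campaign given its own cutoff, cut at about 60% in these data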
NR5A2 inv ag = NR5A2 inverse agonism in reporter assay. HEK293T StAR-luciferase reporter, LRH-1 transfected, 24 h. inhibition, % at 3.6 µM. 360,000 tested, 0.13% active;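 active = inhibition above the mean inhibition of all tested compounds plus 3 SD, cut at about 73% in these data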
Target sequence (O00482 whole entry, looked up): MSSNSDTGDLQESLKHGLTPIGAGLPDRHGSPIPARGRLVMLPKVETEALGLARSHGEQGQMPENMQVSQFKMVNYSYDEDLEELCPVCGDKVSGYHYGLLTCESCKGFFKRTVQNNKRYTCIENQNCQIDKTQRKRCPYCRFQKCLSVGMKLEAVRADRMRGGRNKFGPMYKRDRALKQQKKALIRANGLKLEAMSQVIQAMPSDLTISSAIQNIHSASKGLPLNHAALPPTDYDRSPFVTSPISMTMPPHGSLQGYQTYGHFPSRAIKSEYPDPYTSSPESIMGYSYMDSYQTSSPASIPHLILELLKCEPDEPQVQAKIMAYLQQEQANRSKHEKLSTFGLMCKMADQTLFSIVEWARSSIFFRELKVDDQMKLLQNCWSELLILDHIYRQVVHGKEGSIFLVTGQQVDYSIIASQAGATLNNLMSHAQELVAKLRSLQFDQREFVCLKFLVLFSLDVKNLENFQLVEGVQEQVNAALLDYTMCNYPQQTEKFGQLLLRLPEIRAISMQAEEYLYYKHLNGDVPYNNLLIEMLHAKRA
COUP-TFII inh = NR2F2 (human) inhibition, primary screen; HEK293T NGFI-A luciferase reporter, luminescence; inhibition, % at 8.6 µM; 370,000 tested, 0.7% active; AID 686940;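 active = inhibition above a per-plate cutoff, mean inhibition of test wells between control levels plus 3 SD, cut at about 38% in these data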;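 note: cells cotransfected with COUP-TFII expression vector driving the NGFI-A reporter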
NCOA3 inh = inhibits human SRC3 coactivator. 360,000 tested, 0.17% active. Q9Y6Q9. HEK293 GAL4-SRC3 luciferase reporter, luminescence. inhibition, % at 3.6 µM;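 active = inhibition above a per-campaign cutoff, the mean of all compounds plus 3 SD, cut at about 60% in these data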;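 note: higher means less SRC3-driven luciferase light from the GAL4 reporter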
Gli-Sufu confirm = Gli-SUFU antagonism confirmation, single concentration; AID 602428; Sufu-KO-LIGHT cells, Gli luciferase reporter, luminescence; 2,500 tested, 40% active; shares compounds with Gli-Sufu block; inhibition, % at 5 µM;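 active = mean inhibition at 5 µM reaching about 45%, limit read from the data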
SufuKO cytotox = cytotoxicity counter-screen for Gli-SUFU antagonists; shares compounds with Gli-Sufu block; Sufu-KO-LIGHT cells cytotoxicity, ATP luminescence; cytotoxicity, % at 5 µM; 2,500 tested, 32% active; AID 651994;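 active = mean cytotoxicity at 5 µM above about 25%, limit read from the data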;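 note: cells exposed to compound overnight for roughly 16 to 18 hours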
Wnt3a counter = inhibits Wnt3a reporter, counter-screen for Gli-SUFU antagonists; shares compounds with Gli-Sufu block; Wnt-LIGHT cells, Wnt3a-driven luciferase reporter, luminescence; inhibition, % at 6.25 µM; 2,500 tested, 20% active;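 active = mean inhibition above about 25%, limit read from the data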
Numbers stand for hits; 0 = inactive; - = no result shown.

SMILES	NCOA2 inhibitor	Gli-Sufu block	SRC1 inh	NR5A2 inv ag	COUP-TFII inh	NCOA3 inh	Gli-Sufu confirm	SufuKO cytotox	Wnt3a counter
Cc1ccc2c(c1)N(CCCC(=O)N(C)Cc1ccc(F)cc1)C(=O)CO2	0	-	-	-	0	-	-	-	-
COc1ccc(CN2CCC(CNC(=O)NCc3ccccc3)CC2)cc1	0	-	-	-	0	-	-	-	-
COc1ccc(-c2noc(C3CCCN(C(=O)N[C@@H]4C[C@H]4c4ccccc4)C3)n2)cc1 (some centres undefined)	0	-	-	-	0	-	-	-	-
O=c1c2cc3cccnc3nc2ncn1Cc1cccs1	0	-	-	-	0	-	-	-	-
COC(=O)CSc1nnc(-c2ccc(NS(=O)(=O)c3ccc(C)c(C)c3)cc2)o1	0	-	-	-	0	-	-	-	-
S=c1nc(C2COc3ccccc3O2)[nH][nH]1 (centres undefined)	0	0	0	0	0	0	-	-	-
Cc1cccc(CCN2C(N(C)C)=NC[C@@H]2CC(C)C)c1	0	0	0	0	0	0	56.3	0	0
CN(CC(=O)Nc1ccccc1Cl)C(=O)c1cccc(S(=O)(=O)N2CCN(c3ccc(F)cc3)CC2)c1	0	0	0	0	0	0	-	-	-
Brc1ccc(-c2c[n+]3c(n2-c2ccccc2)SCC3)cc1	0	63	0	0	0	0	60	25	0
O=[N+]([O-])c1cc(/C=N/N/C(=N/c2ccccn2)c2ccccn2)ccc1O	0	79.2	0	0	0	0	0	26.7	0
C=CCN(C(=O)Cn1nc(C)n2c(cc3cc(C)ccc32)c1=O)c1ccccc1	0	63.4	0	0	0	0	0	0	0
CCN1CCCCC(NC(=O)c2ccccc2C)C1=O (centres undefined)	0	-	-	-	0	-	-	-	-
CN(CC(=O)Nc1ccc(F)cc1)C(=O)COC(=O)c1cc(Br)c(Br)s1	0	65.0	0	0	0	0	0	0	0
COc1ccc(N2CCN(C3CCCN(C(=O)c4ccoc4)C3)CC2)cc1 (centres undefined)	0	55	0	0	0	0	0	0	0
Cc1ccc(C)c(OCC(O)CN2CCC(CN3C(=O)c4cccc5cccc(c45)C3=O)CC2)c1 (centres undefined)	0	0	0	0	0	0	0	0	28.2
CC(C)=CC(=O)NCC1CCN(C(=O)C(=O)c2cc3ccccc3o2)CC1	0	-	-	-	0	-	-	-	-
Cc1cccc(C)c1NC(=O)CSc1nnnn1C	0	57	0	0	0	0	0	0	0
CCN(CC(=O)NCc1cccs1)C(=O)/C=C/c1cc(Br)ccc1OC(F)F	0	0	0	0	0	0	0	0	0
COc1ccc(/C=C2\CC3(OC(=O)c4ccccc4)CCCN2C3)cc1 (centres undefined)	0	-	-	-	0	-	-	-	-
O=C(O)COc1ccccc1C=NNC(=O)Cc1cc(=O)[nH][nH]1	0	-	-	-	0	-	-	-	-
Cc1c(NC(=S)NC(NC(=O)C(C)(C)C)C(Cl)(Cl)Cl)c(=O)n(-c2ccccc2)n1C (centres undefined)	0	0	0	0	0	0	0	0	0
O=C(OCCN1CCN(C2CN(Cc3cn(Cc4cccc(F)c4)nn3)S(=O)(=O)C2)CC1)c1cc2ccccc2o1 (centres undefined)	0	-	-	-	0	-	-	-	-
COC(=O)[C@]12C[C@H](CC(=O)N3CCOCC3)C(=O)N(CCC3=CCCCC3)C1=C[C@H](C(C)C)O[C@@H]2C1CC1	0	-	-	-	0	-	-	-	-
Cc1cccc(Oc2ccc(N)cc2)c1	0	0	0	0	0	0	-	-	-
COc1cccc(/C=C2/Sc3ccc(C(=O)NC4CC4)cc3NC2=O)c1	0	-	-	-	0	-	-	-	-
COc1ccccc1CCNC(=O)CNC(=O)c1ccc2ccccc2c1	0	57	0	0	0	0	0	0	0
